Assay results reported in the supplement of paper PMC9588786.
Several values for one entry are separate records, joined by “and”; a condition that tells them apart may be missing. Identical values can stand only once. Counter-ions that a name gives are not always drawn. ± gives the standard deviation of the averaged measurements.

Each molecule was assayed on HT-1080 (assay: relative cell viability with RSL3 co-treatment (fraction of control); higher = stronger protection from RSL3-induced ferroptosis (higher viability)). Settings: 10 µM.
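Also: viability read as CCK-8 absorbance at 450 nm in cells co-exposed to the GPX4 inhibitor RSL3, relative to a 0.01% DMSO vehicle control.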

| Compound | relative cell viability |
| --- | --- |
| CN1CCN(c2cccc(Nc3nc4c(-c5ccc(S(C)(=O)=O)cc5)cccn4n3)c2)CC1 | 1.21 ± 0.03 |
| OCCn1cc(-c2ccc3c(c2)CC/C3=N\O)c(-c2ccncc2)n1 | 0.687 ± 0.13 |
| O=C(NOCC(O)CO)c1cc(Br)c(F)c(F)c1Nc1ccc(I)cc1F (centres undefined) | 0.897 ± 0.061 |
| Cc1cc(C(C)Nc2ccccc2)c2nc(N3CCOCC3)cc(=O)n2c1 (centres undefined) | 0.627 ± 0.059 |
| C#Cc1cccc(Nc2ncnc3cc(OC)c(OCCCCCCC(=O)NO)cc23)c1 | 0.793 ± 0.046 |
| C#Cc1cccc(Nc2ncnc3cc(OCCOC)c(OCCO)cc23)c1 | 0.597 ± 0.081 |
| CO[C@@H](C)Cn1c(=O)n(C)c2cnc3ccc(-c4cncc(C(C)(C)O)c4)cc3c21 | 0.457 ± 0.13 |
| COc1cc(F)c(F)c(Nc2ccc(I)cc2F)c1NS(=O)(=O)C1(C[C@H](O)CO)CC1 [Refametinib (RDEA119, Bay 86-9766)] | 0.92 ± 0.01 |
| C[S+]([O-])c1ccc(-c2nc(-c3ccc(F)cc3)c(-c3ccncc3)[nH]2)cc1 (centres undefined) | 0.603 ± 0.032 |
| C=CC(=O)Nc1cccc(Nc2nc(Nc3ccc(N4CCN(C(C)=O)CC4)cc3OC)ncc2C(F)(F)F)c1 [Rociletinib (CO-1686, AVL-301)] | 0.573 ± 0.2 |
| CN(C)C/C=C/C(=O)Nc1cc2c(Nc3ccc(F)c(Cl)c3)ncnc2cc1O[C@H]1CCOC1 [Afatinib (BIBW2992)] | 0.72 ± 0.061 |
| O=C(Nc1cccc(Cl)c1)Nc1ncc(CCNc2ncnc3ccsc23)s1 [SNS-314 Mesylate] | 0.217 ± 0.015 |
| CNC(=O)c1cc(Oc2ccc(NC(=O)Nc3cc(C(C)(C)C)nn3-c3ccc4ncccc4c3)c(F)c2)ccn1 [Rebastinib (DCC-2036)] | 0.3 ± 0.085 |
| CN1CCN(c2ccc(C(=O)Nc3n[nH]c4ccc(Cc5cc(F)cc(F)c5)cc34)c(NC3CCOCC3)c2)CC1 [Entrectinib (RXDX-101)] | 0.537 ± 0.045 |
| O=C(NCc1cccc(O)c1)Nc1nc(-c2ccncc2)cs1 | 0.77 ± 0.05 |
| NC(=O)Nc1cc(-c2cccc(F)c2)sc1C(=O)N[C@H]1CCCNC1 | 0.55 ± 0.01 |
| Cc1nc(Nc2ncc(C(=O)Nc3c(C)cccc3Cl)s2)cc(N2CCN(CCO)CC2)n1 [Dasatinib] | 0.553 ± 0.091 |
| N#CC[C@H](C1CCCC1)n1cc(-c2ncnc3[nH]ccc23)cn1 | 0.897 ± 0.083 |
| O=C(Nc1nc2cccc(-c3ccc(CN4CCS(=O)(=O)CC4)cc3)n2n1)C1CC1 [Filgotinib (GLPG0634)] | 0.687 ± 0.035 |
| CN1CCN(S(=O)(=O)c2ccc(-c3cnc(N)c(C(=O)Nc4cccnc4)n3)cc2)CC1 | 0.56 ± 0.087 |

| Compound | relative cell viability |
| --- | --- |
| CC(C)n1nc(-c2cc3cc(O)ccc3[nH]2)c2c(N)ncnc21 [Torkinib (PP242)] | 0.833 ± 0.12 |
| CN(c1ncccc1CNc1nc(Nc2ccc3c(c2)CC(=O)N3)ncc1C(F)(F)F)S(C)(=O)=O | 0.763 and 0.527 |
| O=C1NC(=O)/C(=C/c2ccc(-c3ccc(F)cc3O)o2)S1 | 0.75 ± 0.052 |
| CCOc1cc2ncc(C#N)c(Nc3ccc(F)c(Cl)c3)c2cc1NC(=O)/C=C/CN(C)C [Pelitinib (EKB-569)] | 0.247 ± 0.081 |
| Cc1nc(Nc2cnn(C3CCNCC3)c2)nc2c1N(C)C(=O)c1cc3ccccc3cc1N2C | 0.627 ± 0.09 |
| CN1CCC(COc2cnc(-c3cccc(Cn4nc(-c5cccc(C#N)c5)ccc4=O)c3)nc2)CC1 | 0.633 ± 0.067 |
| CN1CCN(c2ccc3nc(-c4c(N)c5c(F)cccc5[nH]c4=O)[nH]c3c2)CC1 [Dovitinib (TKI-258) Dilactic Acid] | 0.563 ± 0.25 |
| COc1cc2ncnc(Nc3ccc(Cl)cc3F)c2cc1OC | 0.757 ± 0.14 |
| Cc1ccc(-n2nc(C(C)(C)C)cc2NC(=O)Nc2ccc(OCCN3CCOCC3)c3ccccc23)cc1 [Doramapimod (BIRB 796)] | 0.57 ± 0.03 |
| C[C@@H](Oc1cc(-n2cnc3ccc(CN4CCN(C)CC4)cc32)sc1C(N)=O)c1ccccc1C(F)(F)F | 0.573 ± 0.042 |
| COc1cc(Nc2ncc(F)c(Nc3ccc4c(n3)NC(=O)C(C)(C)O4)n2)cc(OC)c1OC | 0.88 ± 0.095 |
| O=c1cc(-c2ccccc2)oc2c(O)c(O)ccc12 [7,8-Dihydroxyflavone] | 0.713 ± 0.011 |
| Cc1cc(CS(=O)(=O)c2ccccc2)cc(OCc2ccc(CN3CCC[C@@H]3CO)cc2)c1 | 0.723 ± 0.12 |
| COc1cc2ncnc(Nc3ccc(F)c(Cl)c3)c2cc1OCCCN1CCOCC1 [Gefitinib (ZD1839)] | 0.66 ± 0.072 |
| C=CC(=O)Nc1cccc(Oc2nc(Nc3ccc(N4CCN(C)CC4)cc3)ncc2Cl)c1 | 0.337 ± 0.057 |
| CN1CC[C@H](c2c(O)cc(O)c3c(=O)cc(-c4ccccc4Cl)oc23)[C@H](O)C1 [Flavopiridol HCl] | 0.763 ± 0.17 |
| CCCCCCCCCCCCCCCCCCOP(=O)([O-])OC1CC[N+](C)(C)CC1 [Perifosine (KRX-0401)] | 0.463 ± 0.18 |
| Nc1cc(C(F)(F)F)c(-c2cc(N3CCOCC3)nc(N3CCOCC3)n2)cn1 [Buparlisib (BKM120, NVP-BKM120)] | 0.643 ± 0.031 |
| CN(c1ccccc1CNc1nc(Nc2ccc3c(c2)CC(=O)N3)ncc1C(F)(F)F)S(C)(=O)=O | 0.723 ± 0.045 |
